Assay outcomes: PubChem, several laboratories
tim23-1 inh – growth inhibitors of tim23-1 mutant yeast. hit rate 1.3% among 330,000. inhibition, % at 20 µM. S. cerevisiae tim23-1 growth, BacTiter-Glo luminescence, 24 h;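 active = growth inhibition of the mutant yeast at or above 50%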;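 also: temperature-sensitive mutant grown at 25 °C; plate controls were DMSO-treated mutant yeast for no effect and medium wells lacking yeast for full effect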
tim10-1 inh – tim10-1 yeast growth inhibition; S. cerevisiae tim10-1 ts strain growth, BacTiter-Glo, 24 h; inhibition, % at 20 µM; hit rate 2.2% among 330,000;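 active = inhibition of at least 40%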;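 also: mutant grown at 25 °C; 0% = DMSO wells with yeast and 100% = wells holding no yeast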
V-ATPase pHluor – yeast V-ATPase proton transport regulation by pHLuorin. response, % at 10 µM. hit rate 0.37% among 350,000. S. cerevisiae, pHLuorin cytosolic pH fluorescence; in the data active = response mostly above about 7.3%, no sharp cut-off; inactive = mostly below about 5.4%; also: actives read high
NLRP3 yeast inh – NALP3 inhibition in yeast | Yeast reconstituted NLRP3/ASC/caspase-1, beta-gal luminescence, 24 h | inhibition, % at 10 µM | hit rate 0.39% among 330,000 | AID 2825;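 active = inhibition of 50% or more; inactive = inhibition below 50%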;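 also: plate controls were induced DMSO wells for no effect and uninduced yeast grown without galactose for full effect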
TIM10 inh – TIM10 yeast growth inhibition | S. cerevisiae TIM10 strain growth, BacTiter-Glo luminescence, 24 h | inhibition, % at 10 µM | hit rate 1.4% among 330,000 | AID 463195;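 active = inhibition of 40% or more at the single tested concentration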;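 also: wild-type TIM10 isogenic control strain grown at permissive 25 °C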
NALP1 yeast inh – inhibitors of NALP1 inflammasome in yeast; S. cerevisiae NALP1/ASC/caspase-1 growth, X-gal OD620, 72 h; inhibition, % at 10 µM; hit rate 0.61% among 280,000; AID 2071; in the data active = inhibition mostly above about 24%, no sharp cut-off; inactive = mostly below about 32%
tim10-1 confirm – confirmation of tim10-1 mutant yeast growth inhibitors; shares compounds with tim10-1 inh; S. cerevisiae tim10-1 ts strain growth, BacTiter-Glo, 24 h; inhibition, % at 20 µM; hit rate 56% among 7,400;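 active = inhibition of yeast growth at or above a set limit in either of two repeat tests at 20 µM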;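 also: tim10-1 mutant grown at permissive 25 °C to find synthetic lethal compounds; 0% = DMSO yeast wells and 100% = medium wells without yeast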
* marks the source's active call; other numbers are inactive results. In the library only some 4.2% were active in any assay of this set; here they are far more common.

C=CCN1C(=O)c2cccc3c(N4CCCCC4)ccc(c23)C1=O was read as tim23-1 inh 12, tim10-1 inh 22, V-ATPase pHluor 0, NLRP3 yeast inh 22, TIM10 inh 4 and NALP1 yeast inh -6.
Screening CCc1ccc(NC(=O)N(Cc2cccnc2)Cc2ccco2)cc1 returned tim23-1 inh 7, tim10-1 inh 31, V-ATPase pHluor 2, NLRP3 yeast inh -20, TIM10 inh 18 and NALP1 yeast inh 4.
COc1ccc(C(=O)Nc2ccc(Cl)c(S(=O)(=O)Nc3ccccc3OC)c2)cc1 was read as tim23-1 inh 44, tim10-1 inh 41*, V-ATPase pHluor 1, NLRP3 yeast inh -4, TIM10 inh 16, NALP1 yeast inh 29 and tim10-1 confirm 28.
`O=C(C/C=N/OCc1ccc(Cl)cc1Cl)c1ccccc1` gave tim23-1 inh 7, tim10-1 inh 20, V-ATPase pHluor -6, NLRP3 yeast inh -12, TIM10 inh 15 and NALP1 yeast inh -6.
Fc1ccc(Cn2ccc(-c3cnc(-c4ccccc4)s3)n2)cc1 was read as tim23-1 inh 22, tim10-1 inh -13, V-ATPase pHluor 0, NLRP3 yeast inh 23, TIM10 inh -1 and NALP1 yeast inh -13.
O=C(CNc1cccc2ccccc12)N/N=C/c1ccc[nH]1 was read as tim23-1 inh -5, tim10-1 inh -13, V-ATPase pHluor -2, NLRP3 yeast inh 1, TIM10 inh 7 and NALP1 yeast inh 6.
For Cc1ccc(SCc2[nH]nc3c2C(c2ccc(C)o2)C(C#N)=C(N)O3)cc1 (centres undefined) the results were tim23-1 inh 41, tim10-1 inh 42*, V-ATPase pHluor -3, NLRP3 yeast inh 13, TIM10 inh 23, NALP1 yeast inh 10 and tim10-1 confirm 38*.
Screening CCOC(=O)c1oc2ccc(CNC3CCCCC3)c(Cl)c2c1C returned tim23-1 inh 20, tim10-1 inh 41*, V-ATPase pHluor 4, NLRP3 yeast inh 27, TIM10 inh 19, NALP1 yeast inh 9 and tim10-1 confirm 18.
`CCOC(=O)C1=NN(C(=O)Cc2ccccc2)C(O)(c2ccc(Cl)cc2)C1` (centres undefined) gave tim23-1 inh 43, tim10-1 inh 42*, V-ATPase pHluor 1, NLRP3 yeast inh 8, TIM10 inh 24, NALP1 yeast inh 9 and tim10-1 confirm 32*.
O=C(COc1ccccc1Cl)NC(=S)Nc1ccccc1N1CCCC1 was read as tim23-1 inh 29, tim10-1 inh 51*, V-ATPase pHluor -1, NLRP3 yeast inh 6, TIM10 inh 19, NALP1 yeast inh -10 and tim10-1 confirm 20.
CCCN(Cc1ccccc1)C(=S)Nc1cccc(C)c1C was read as tim23-1 inh 11, tim10-1 inh 5, V-ATPase pHluor 1, NLRP3 yeast inh 12, TIM10 inh 1 and NALP1 yeast inh 15.
`Cc1cc(/C=N\NC(=O)CC(=O)NC2CCCCC2)c(C)n1-c1ccc(Cl)c(Cl)c1` gave tim23-1 inh 0, tim10-1 inh 46*, V-ATPase pHluor 1, NLRP3 yeast inh 7, TIM10 inh -9, NALP1 yeast inh -1 and tim10-1 confirm -20.
Screening O=Cc1cn(-c2ccccc2)nc1-c1cccc([N+](=O)[O-])c1 returned V-ATPase pHluor 2.
For CCOc1ccc(CNC(=O)Cn2nc(C)c3c(C)n(-c4ccc(C)cc4)nc3c2=O)cc1 the results were tim23-1 inh 1, tim10-1 inh 12, V-ATPase pHluor -2, NLRP3 yeast inh 0, TIM10 inh 4 and NALP1 yeast inh 8.
`CCC(C)(C)c1ccc(OCCCC[n+]2ccccc2)c(C(C)(C)CC)c1` gave tim23-1 inh 30, tim10-1 inh 46*, V-ATPase pHluor -3, NLRP3 yeast inh -8, TIM10 inh -120, NALP1 yeast inh 20 and tim10-1 confirm 37*.
For O=C1C(NS(=O)(=O)c2ccc(Br)cc2)=C(N2CCCCC2)C(=O)c2ccccc21 the results were tim23-1 inh 44, tim10-1 inh 50*, V-ATPase pHluor -2, NLRP3 yeast inh 5, TIM10 inh 15, NALP1 yeast inh -12 and tim10-1 confirm 14.
CCC(C)C(=O)Nc1nnc(SCC(=O)Nc2ccc(F)cc2)s1 (centres undefined) was read as tim23-1 inh 25, tim10-1 inh -23, V-ATPase pHluor -1, NLRP3 yeast inh 21, TIM10 inh -6 and NALP1 yeast inh 13.
Screening CN1C(=O)/C(=C\c2ccccc2F)Sc2ccc(C(=O)NC3CCN(Cc4ccccc4)CC3)cc21 returned tim23-1 inh 12, tim10-1 inh 43*, V-ATPase pHluor 4, NLRP3 yeast inh 20, TIM10 inh -14, NALP1 yeast inh 24 and tim10-1 confirm -50.
`O=C(COC(=O)c1cccc2c1C(=O)c1ccccc1C2=O)NC1CCCCC1` gave tim23-1 inh 11, tim10-1 inh 24, V-ATPase pHluor -2, NLRP3 yeast inh 21, TIM10 inh 18 and NALP1 yeast inh 23.
Screening Cc1cc(NC(=O)c2cc(-c3ccc(O)cc3)on2)no1 returned tim23-1 inh 20, tim10-1 inh -21, V-ATPase pHluor 1, NLRP3 yeast inh 23, TIM10 inh 16 and NALP1 yeast inh 10.
CC(=O)NNc1nc(-c2ccccc2)c2cc(Br)ccc2n1 was read as tim23-1 inh -24, tim10-1 inh 10, V-ATPase pHluor 2, NLRP3 yeast inh 10 and TIM10 inh 11.
For CCCCCCCCC(=O)c1c(OC)oc(C=O)cc1=O the results were V-ATPase pHluor -45.
`Cc1ccc(NC(=S)Nc2ccc(OC(F)F)c(Cl)c2)cc1Cl` gave V-ATPase pHluor 2 and NALP1 yeast inh 6.
Cc1ccc(CNC(=O)c2ccc(Cn3nc(C)c(Cl)c3C)o2)cc1 was read as tim23-1 inh 12, tim10-1 inh 55*, V-ATPase pHluor -1, NLRP3 yeast inh 13, TIM10 inh 12, NALP1 yeast inh 4 and tim10-1 confirm 54*.
For Cc1cc(C)cc(-n2ncc3c2CCCC3NC(=O)c2csnn2)c1 (centres undefined) the results were tim23-1 inh 42, tim10-1 inh 41*, V-ATPase pHluor -1, NLRP3 yeast inh 32, TIM10 inh 17, NALP1 yeast inh 2 and tim10-1 confirm 27.
`Cc1nn2c(-c3ccc(F)cc3)ccnc2c1Br` gave tim23-1 inh 21, tim10-1 inh 9, V-ATPase pHluor 0, NLRP3 yeast inh 11, TIM10 inh 9 and NALP1 yeast inh 20.
`FC(F)(F)c1ccc(N2CCN(c3cc(-c4ccccc4)nc4ncnn34)CC2)nc1` gave tim23-1 inh 31, tim10-1 inh 45*, V-ATPase pHluor 1, NLRP3 yeast inh 18, TIM10 inh 35, NALP1 yeast inh -4 and tim10-1 confirm 27.
